From PubChem BioAssay (NCI)
Where “and” joins values, the source holds several entries; their conditions need not be identical. Equal values may be shown once. Compounds without any hit were thinned out: in the full panel of roughly 83,000, 20% have a hit.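 Activity criterion: percent growth below 10, measured after cells in 96-well plates were exposed to a single compound concentration for 48 hours.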 Values without a mark were called inactive. Calls of active or inactive are those of the source.

How the values were obtained:
Assay in all cases: NCI-60 one-dose screen, 48 h (100 = growth as untreated, 0 = no growth, -100 = all killed)
Conditions in all cases: 10 µM unless noted
SK-MEL-2 melanoma = system: SK-MEL-2 melanoma
EKVX NSCLC = system: EKVX NSCLC
SN12C renal = system: SN12C renal
UO-31 renal = system: UO-31 renal
TK-10 renal = system: TK-10 renal
CAKI-1 renal = system: CAKI-1 renal
A498 renal = system: A498 renal
HL-60(TB) leukemia = system: HL-60(TB) leukemia
CCRF-CEM leukemia = system: CCRF-CEM leukemia
ACHN renal = system: ACHN renal

SMILES	growth (SK-MEL-2 melanoma)	growth (EKVX NSCLC)	growth (SN12C renal)	growth (UO-31 renal)	growth (TK-10 renal)	growth (CAKI-1 renal)	growth (A498 renal)	growth (HL-60(TB) leukemia)	growth (CCRF-CEM leukemia)	growth (ACHN renal)
COc1ccc(CN)cc1OC	112%	121%	98.7% and 98.1%	96.8% and 82.6%	127% and 115%	101%	124% and 85%	98%	116% and 97.7%	–
Cc1cc(Br)c([N+](=O)[O-])cc1[N+](=O)[O-]	111%	103%	101%	114%	110%	88.5%	97.9%	59.4%	60.5%	–
COC12CC3C4=CCOC5CC(=O)N6c7ccccc7C1(CCN2C4)C6C53 (stereo not given)	108%	117%	119%	92.7%	100%	102%	94.6%	–	99.7%	–
COC1C(O)CC(OC2CC(Oc3cc4cc5c(c(O)c4c(O)c3C)C(=O)[C@@H](OC3CC(OC4CC(OC6CC(C)(O)C(OC(C)=O)C(C)O6)C(O)C(C)O4)C(O)C(C)O3)[C@H]([C@H](OC)C(=O)[C@@H](O)[C@@H](C)O)C5)OC(C)C2OC(C)=O)OC1C (stereo not given in full)	-42.1% (active)	-12.7% (active)	7.02% (active)	-12.5% (active)	2.86% (active)	-25.9% (active)	–	-23.8% (active)	-8.99% (active)	–
CC[C@H](C)[C@H](NC(=O)c1cnccn1)C(=O)N(C)[C@H](C[C@@H](OC(C)=O)c1nc(C(=O)N[C@@H](Cc2ccccc2)C[C@H](C)C(=O)OC)cs1)C(C)C	31.3%	43.9%	43.6%	40.7%	48.2%	29.4%	-7.33% (active)	-43.7% (active)	12%	–
COc1ccc2c(c1)c(-c1nc(-c3c[nH]c4ncccc34)cs1)cn2CCCCN1CCOCC1	69%	68.4%	61.9%	22.8%	64.4%	37.5%	92.3%	7.66% (active)	–	–
Cc1c(C)c(N)c(C)c(C)c1N	15%	108%	72.6%	60.6%	90.8%	46.6%	102%	103%	91.8%	–
CC(=O)C(N)Cc1ccccc1 (stereo not given)	107%	100%	95.7%	96.3%	–	96.2%	–	–	84.4%	99.7%
O=C(O)C(O)c1ccc(Cl)cc1 (stereo not given)	106% and 118%	102% and 120%	100% and 107%	99.6% and 87.7%	–	97.6% and 104%	102% and 106%	101%	106%	112% and 108%
Cc1ccc(S(=O)(=O)n2cc([C@@]3(O)C[C@H](CSC#N)OC3=O)c3ccccc32)cc1	61%	102%	60.7%	–	64.2%	66.8%	97.1%	80.1%	–	63%
Nc1ccc2c(c1)Cc1cc(N)ccc1-2	89.9%	61.2%	90.5%	62.6%	–	86.4%	84.9%	100%	60.1%	–
Oc1cc(Cl)ccc1Oc1ccc(Cl)cc1Cl	16.6%	42.7%	10.9%	-0.646% (active)	–	90.5%	103%	-24.9% (active)	24.8%	–
CC(C)CCC1C(=O)NC(=O)NC1=O	81.8%	96.1%	96.3%	–	84.5%	102%	86.6%	99.7%	106%	100%
CC(=O)c1cccc(S(=O)(=O)F)c1	91.9%	98.8%	104%	–	115%	95.9%	95.8%	103%	97.9%	99%
CC[C@H](C)[C@H]1O[C@]2(C=C[C@@H]1C)C[C@@H]1C[C@@H](C/C=C(\C)[C@@H](O[C@H]3C[C@H](OC)[C@@H](O[C@H]4C[C@H](OC)[C@@H](NC)[C@H](C)O4)[C@H](C)O3)[C@@H](C)/C=C/C=C3\CO[C@@H]4[C@H](O)C(C)=C[C@@H](C(=O)O1)[C@]34O)O2	-54.5% (active)	-40.9% (active)	-47.5% (active)	-63.2% (active)	–	18.7%	-7.23% (active)	-59.8% (active)	-43% (active)	-33.9% (active)
C[C@]12CCC(=O)C[C@@H]1CC[C@@H]1[C@@H]2CC[C@]2(C)[C@@H](OC(=O)N(CCCl)N=O)CC[C@@H]12	17.7%	69.9%	24%	25.4%	–	5.32% (active)	43.5%	-10.5% (active)	14.7%	9.18% (active)
COc1cc(C2C3=C(CCCC3=O)N(CCO)c3cc4c(cc32)CCC4)cc(OC)c1OC (stereo not given)	76.9%	81.2%	92.6%	–	82.1%	64%	100%	102%	20.3%	94.9%
COC(=O)C12C3C4C1C1C2C3C41NC(=O)c1csc([C@@H](C[C@H](C(C)C)N(C)C(=O)[C@@H](NC(=O)[C@H]2CCCCN2C)C2CC2)OC(C)=O)n1 (stereo not given in full)	19.1%	60.2%	31.1%	45.6%	–	38.1%	-3.52% (active)	-37.4% (active)	16.5%	36.4%
CC(=O)OC1CC2(O)C(CCC3(C)C(c4ccc(=O)oc4)CCC32O)C2(C)CCC(OC3OC(CO)C(O)C(O)C3O)C=C12 (stereo not given)	-23.2% (active)	-89.1% (active)	-6.05% (active)	–	-92.3% (active)	-93.5% (active)	-33.8% (active)	-46.1% (active)	–	-79.8% (active)
O=C(CBr)OCCOC(=O)CBr	103%	101%	58%	-92.4% (active)	–	33.5%	150%	42.4%	-15.5% (active)	83%
O=C1CN2CCC1CC2	101%	109%	106%	–	106%	103%	72.2%	94%	–	101%
O=CC1(c2ccccc2)CCN(Cc2ccccc2)CC1	117%	101%	107%	83.9%	–	97.9%	–	97.8%	102%	112%
CCCN1C(=O)NC(=O)C(CC)(N2C(=O)c3c(F)c(F)c(F)c(F)c3C2=O)C1=O (stereo not given)	-65.2% (active)	-44.4% (active)	-72.7% (active)	-98.8% (active)	–	-89.9% (active)	–	-80.1% (active)	-56.7% (active)	-79.4% (active)
C[C@]12CCc3sc(Nc4ccc(F)cc4)nc3C1=CC[C@@H]1[C@@H]2CC[C@]2(C)C(=O)CC[C@@H]12	76.8%	78.3%	73.8%	–	94.4%	68%	75.7%	49.8%	14%	77.9%
O=P1(N(CCCl)CCCl)NCCCO1 (stereo not given)	114%	101%	95.4%	90.3%	–	99.8%	115%	–	95.6%	103%
CNC(=O)Oc1ccc(Cl)cc1SSc1cc(Cl)ccc1OC(=O)NC	77.5%	109%	70.9%	–	123%	97.1%	98%	61.3%	–	87.2%
